Sampled rows, rich in hits. Any-hit rate of the full collection: about 11%.
HPGD inh = inhibitors of human 15-hydroxyprostaglandin dehydrogenase (HPGD); P15428; purified HPGD, NADH fluorescence kinetic, PGE2 substrate; Potency, µM, for inactives: top-dose activity change, negative = inhibition, hits mostly inhibitors; actives 4.3% (n = 150,000); AID 894; further: potency means the concentration at half of the fitted maximal effect; on the % scale 0 is the no-effect control and ±100 the full control effect
Target sequence (P15428 whole entry, looked up): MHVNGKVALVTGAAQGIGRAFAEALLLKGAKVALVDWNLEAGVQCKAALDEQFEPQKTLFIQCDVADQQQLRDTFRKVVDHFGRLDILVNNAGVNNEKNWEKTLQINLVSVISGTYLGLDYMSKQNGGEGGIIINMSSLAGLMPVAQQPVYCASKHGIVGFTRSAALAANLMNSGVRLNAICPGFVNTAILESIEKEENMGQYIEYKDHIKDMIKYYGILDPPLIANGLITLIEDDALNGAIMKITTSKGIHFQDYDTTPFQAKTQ
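20 nM HPGD preincubated 15 min at room temperature with compound in 50 mM Tris-HCl pH 8, 0.01% Tween 20. Started with 1 mM NAD+ and 30 uM prostaglandin E2; NADH fluorescence (360/450 nm) read 5 times over 30-s intervals, last minus first.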
HTT ATP protect = protects HTT-Q103 PC12 cells, measured by ATP. PC12 HTT-Q103 induced, cytoprotection, ATP luminescence, 40 h. Potency, µM (highest dose often 56.4 µM), without a hit: cytoprotection (ATP increase), actives largely listed as activators. actives 0.14% (n = 230,000). AID 1471; active means well fitted curve in the direction sought with a large enough effect; inconclusive means small, poorly fitted or top-dose-only effect, or another doubt; inactive means no such curve, though single readings can be large; an effect the other way counts as inactive or inconclusive; further: potency means the concentration at half of the fitted maximal effect; % of control where 0% means no effect; nearly all actives have a fitted effect of over 45% in size
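Rat PC12, Q103 Htt exon1-GFP fusion, ecdysone promoter; tebufenozide inducer 100 nM final; compound titration; qHTS, 1500 cells/well; ATPlite luminescent read.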
PNC inhibitor = perinucleolar compartment assembly inhibition; activity change (PNC), negative = inhibition, % at 10 µM; PC3M PTB-GFP, PNC prevalence imaging, 16 h; stronger effect = lower value; actives 3.1% (n = 140,000);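 active means readout at or below -70, meaning at least 70% loss of cells showing the perinucleolar compartment, a nuclear body marking cancer cells; inconclusive means readout between -30 and a set limit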;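 further: plate controls were DMSO wells for no effect and camptothecin positive control wells for full effect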
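PC3M cells stably expressing PTB-GFP, 750–1000 cells/well, treated 16 h at 37 °C with compound (23 nl of library stock), in duplicate. After paraformaldehyde fixation and Hoechst stain, imaged at 20x; PNC prevalence scored by image analysis.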
ALDH1A1 inh = ALDH1A1 (human) enzyme inhibition | Potency, µM (doses to about 75.3 µM), without a hit: at the highest dose activity, negative = inhibition, hits mostly inhibitors | P00352 | actives 7.3% (n = 220,000) | AID 1030 | Purified ALDH1A1, NADH fluorescence, propionaldehyde substrate;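 further: potency means the concentration at half of the fitted maximal effect; plate controls were no enzyme wells and a reference inhibitor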
Target sequence (P00352 whole entry, looked up): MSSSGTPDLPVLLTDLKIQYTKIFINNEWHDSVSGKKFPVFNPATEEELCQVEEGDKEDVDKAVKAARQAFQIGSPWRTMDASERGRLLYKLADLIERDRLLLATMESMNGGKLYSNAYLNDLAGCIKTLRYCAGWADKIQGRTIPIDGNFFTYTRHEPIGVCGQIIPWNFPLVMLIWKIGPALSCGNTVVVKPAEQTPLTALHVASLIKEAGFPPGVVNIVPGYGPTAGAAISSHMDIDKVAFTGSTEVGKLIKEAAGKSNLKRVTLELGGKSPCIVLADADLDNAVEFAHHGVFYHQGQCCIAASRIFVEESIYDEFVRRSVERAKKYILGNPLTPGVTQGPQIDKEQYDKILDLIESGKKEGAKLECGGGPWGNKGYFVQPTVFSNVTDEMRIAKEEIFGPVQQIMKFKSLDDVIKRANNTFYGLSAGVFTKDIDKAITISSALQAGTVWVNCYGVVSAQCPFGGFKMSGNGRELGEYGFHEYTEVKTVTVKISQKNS
RGS12 GoLoco inh = RGS12 GoLoco-Gai1 interaction inhibition. actives 0.44% (n = 230,000). Gai1:RGS12 GoLoco peptide FP, rhodamine, 10 min. Potency, µM (top dose mostly 61.6 µM), for the others: top-dose activity, negative = inhibition, actives largely listed as inhibitors. AID 880; active means well fitted inhibition curve with a large enough effect, not every such curve was filed as active; inactive means no such curve, though single readings can be large or run the other way; further: potency means the concentration at half of the fitted maximal effect; on the % scale 0 is the no-effect control and ±100 the full control effect; nearly all actives have a fitted effect of over 30% in size
HttQ103 aggreg = inhibitors of mutant huntingtin aggregate formation in PC12 cells; PC12 HttQ103-GFP aggregates, Acumen cytometry, 40 h; Potency, µM (series often up to 46.1 µM), for inactives: top-dose activity change, negative = inhibition, usual class: inhibitors; actives 1.1% (n = 220,000); AID 1688; active means well fitted curve in the direction sought with a large enough effect; inconclusive means small, poorly fitted or top-dose-only effect, or another doubt; inactive means no such curve, though single readings can be large; an effect the other way counts as inactive or inconclusive; further: potency means the concentration at half of the fitted maximal effect; on the % scale 0 is the no-effect control and ±100 the full control effect; nearly all actives have a fitted effect of over 60% in size
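Compounds (qHTS titration) were added to PC12 cells expressing an ecdysone-driven HTT exon 1 Q103–GFP fusion after induction with 100 nM tebufenozide. Aggregate formation was measured as GFP objects in cell lysates.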
An asterisk follows results filed as active; ? = inconclusive; · = no result given; ! = repeats disagree; [ ] = remark or other dose. Unless noted, the call rests on the fitted dose curve; in most records, active means well fitted inhibition curve with a large enough effect (not every such curve was filed as active); inconclusive means small, poorly fitted or top-dose-only effect, or another doubt; inactive means no such curve, though single readings can be large or run the other way.

SMILES	HPGD inh	HTT ATP protect	PNC inhibitor	ALDH1A1 inh	RGS12 GoLoco inh	HttQ103 aggreg
O=C(c1ccco1)N1CCN(CC(O)COc2ccc3oc4ccccc4c3c2)CC1 (centres undefined)	-9%	-33%	-93*	-10%	7%	?
O=C(NCc1ccccn1)C(=O)NN=C1CCCCCCC1	·	4%	·	1%	2%	2%
N#C/C(=C\c1cccs1)C(=O)Nc1ccccn1	·	0%[10 µM]	·	·	10%	-5%[9.22 µM]
Cc1[nH]nc2c1/C(=N\O)CCC2	·	-15%	·	-1%	2%	-15%
Cc1cc(NC(=O)Cn2cnc3sc(C)c(-c4ccccc4)c3c2=O)no1	-19%	8%[10 µM]	102	-1%	10%	-7%
FC(F)Oc1ccc(/C=N/c2c(-c3ccc(OC(F)F)cc3)nc3n2CCS3)cc1	?	2%[10 µM]	321	3.5µM*	-3%	-15%
CCCCNc1nc(C)nc2c1nc(-c1ccccc1)n2C1CCN(Cc2ccccc2)C1 (centres undefined)	-21%	-30%	·	?	0%	·
Cc1ccc(NC(=O)CN(C)C(=O)Cn2ncc(Cl)c(Cl)c2=O)cc1	-7%	-10%[10 µM]	31	28µM*	-6%	?
Cc1cnc(CNc2nc(-c3c(C)noc3C)nc3ccccc23)cn1	·	-14%	·	0%	0%	·
CCCCOc1ccc(C(=O)N2CCCC2)cc1	2.2µM*	-9%	-12	?	4%	-23%
CC(=O)c1ccc(NC(=O)COc2ccc3c(c2)OCO3)cc1	·	-19%	·	3%	-22%	-6%
Oc1oc(-c2ccco2)nc1C=Nc1cccc(Cl)c1	-2%	-6%	?	-11%	4%	-15%
COc1cccc(Cn2c(=O)c(-c3cc(F)cc(F)c3)nc3cnc(N4CCNCC4)nc32)c1	·	-102%	·	?	10%	·
N#CC1(C#N)COC23CCCCC2C1(C#N)C(=N)O3 (centres undefined)	?	-26%	25	?	0.89µM*	?
CCOc1ccc(OCC(=O)c2c(O)c3ccccc3oc2=O)cc1	13µM*	-33%	6	8.9µM*	-19%	1%
COc1ccc(Nc2nc(Cl)nc(N3CCN(c4ccc(OC)cc4)CC3)n2)cc1	·	18%[10 µM]	·	-2%	12%	5%[9.22 µM]
COC(=O)C1=C(C(=O)OC)C(c2ccccc2O)c2sc(=O)[nH]c2S1 (centres undefined)	22µM*	11%[10 µM]	14	?	1%	26%
CCCCc1nc2c(c3c1C[C@H](C)OC3)CN(C(=O)Nc1cccc(C#N)c1)CC2	-4%	-14%[10 µM]	·	23%[13.5 µM]	2%[14.2 µM]	·
O=C(NCc1ccc(S(=O)(=O)NC2CCCCC2)s1)c1ccccc1	·	-7%[10 µM]	·	-13%	8%	15%[9.22 µM]
O=C(c1cnccn1)N1CCC2(CC1)CCN(c1ccccn1)CC2	-9%	25%	·	3%	12%	·
COc1ccc(C(=S)N(C)C)cc1OC	10µM*	-14%	?	?	0%	14%
Cc1ccc(C2=NC(=O)/C(=C/c3cc(O)c(O)c(Br)c3)S2)cc1	·	0%	·	10µM*	153%	?
COc1cc(N=c2ssnc2Cl)c(OC)cc1Cl	3.5µM*	22%	10	1.6µM*	0%	-15%
COc1ccc(Nc2ncnc3c2cnn3Cc2ccccc2)cc1OC	·	-21%[0.074 µM]	-8	8.9µM*	·	?
CCCCC[C@H](O)/C=C/[C@@H]1[C@H](C/C=C\CCCC(=O)O)[C@@H](O)C[C@H]1O	-8%	8%	·	3%	3%	·
SMILES	HPGD inh	HTT ATP protect	PNC inhibitor	ALDH1A1 inh	RGS12 GoLoco inh	HttQ103 aggreg
CN(C)Cc1ccccc1-c1cncnc1Nc1ccc(F)cc1	-9%	10%	·	14%	-5%	·
CC1=C(C#N)C(c2ccoc2)C(C(=O)OCc2ccccc2)=C(N)S1 (centres undefined)	-18%	17%[10 µM]	-24	28µM*	15%	-1%
CCN(CC)C(=O)CCCOc1ccc(Cl)cc1Cl	25µM*	-65%	-30	-2%	5%	-25%
COc1ccc(-c2cc(-n3c(C(F)(F)F)nc4ccccc43)n(CCC#N)n2)cc1	?	-16%	?	?	36%	2.8µM*
O=C(Oc1nsnc1N1CCOCC1)c1ccccc1	-27%	7%	?	28µM*	1%	0%[9.22 µM]
O=C(Nc1cccc(C(F)(F)F)c1)Nc1ccc(N2CCCC2)c(S(=O)(=O)Nc2ccccc2Cl)c1	-25%	-48%[10 µM]	18	-7%	2%	?
O=c1c(-c2ccccc2)coc2cc(O)cc(O)c12	6.3µM*	-40%	·	11µM*	34%	·
CSc1ccc(S(=O)(=O)N(CC(=O)NN=C2CCN(C)CC2)c2ccc(C)cc2)cc1	·	-52%	·	5µM*	4%	-10%
CN1N=C(C(C)(C)C)CSC1=Nc1ccccc1	·	3%[10 µM]	·	-2%	5%	-5%[9.22 µM]
Cc1ccc(/C=N/n2cnc3sc(-c4ccccc4)cc3c2=O)o1	?	-23%	-12	32µM*	6%	-12%
COc1ccccc1N=C1SCC(=O)N1c1ccccc1OC	?	·	44	20µM*	-6%	16%
Cc1cccc(-n2ncc3c(N4CC(C)CC(C)C4)ncnc32)c1 (centres undefined)	-30%	-98%	?	25µM*	9%	22µM*
COc1ccccc1NC(=O)Nc1nn(C)c2cccc(OC)c12	·	-1%[10 µM]	·	?	7%	5%[9.22 µM]
CCOC(=O)c1cnn(-c2c(Cc3ccccc3)c(C)nc3c(-c4ccccc4)c(C)nn23)c1N	-8%	11%	-28	0.1µM*	-4%	12%
CN(C(=O)c1cccc(Nc2ccc(-c3ccc4c(c3)OCCO4)nn2)c1)C1CCCCC1	?	-50%[10 µM]	-22	25µM*	70%	?
O=C(COc1ccccc1Cl)NC(=S)Nc1cccc(NC(=O)c2ccccc2Cl)c1	-20%	-29%	1	?	-8%	-3%
Cc1cc2cc(CNC(=O)c3cccs3)ccc2n1C	2.8µM*	·	-4	-10%	1%	4%
CCC(CC)C(=O)NCCCCc1ccccc1	-9%	24%[10 µM]	?	0%	-8%	-8%
CCOC(=O)Cc1ccc(NS(=O)(=O)c2ccc(SC)cc2)cc1	-15%	-5%	-8	8.9µM*	12%	1%
Cc1ccc(Cn2c(SCCN3CCOCC3)nc3c2c(=O)n(C)c(=O)n3C)cc1	·	-12%[0.074 µM]	-81*	-1%	·	30%
C[C@@H](c1ncncc1F)[C@](O)(Cn1cncn1)c1ccc(F)cc1F	·	·	·	·	-13%	·
CCN(CC)S(=O)(=O)c1cccc(-c2nnc(SCC#N)n2Cc2ccccc2)c1	-6%	-5%[10 µM]	-21	10µM*	10%	-7%
CC(C)(C)NCCOCCOc1ccccc1-c1ccccc1	3%	0%[10 µM]	-106*	25µM*	4%	-5%
CC(C)(C)C(=O)[C@@H]1[C@@H]2C(=O)N(c3ccc4c(c3)OCCO4)C(=O)[C@@H]2C2c3ccccc3C=CN21 (some centres undefined)	?	-24%	-24	?	-7%	0%
CC(=O)Oc1ccc(C(=C2CCCCC2)c2ccc(OC(C)=O)cc2)cc1	·	19%	·	·	·	12%
COc1cc(N2CCOCC2)ncn1	-7%	36%	36	6%	5%	-10%
N#CCCn1c(=O)c(-c2ccc(F)cc2)nc2cnc(OCc3ccccc3)nc21	·	?	·	?	-7%	·

Bioassay records (PubChem)
